Laboratory results as given in PubChem BioAssay (NCATS).
Calls of active or inactive are those of the source. Calls follow the shape of the full dose curve.

Test: qHTS drug screen for cell cycle checkpoint inhibitors in PARPi-resistant BRCA-mutant ovarian cancer cell lines. (AID 1963452)
Settings: PEO1/OlaR viability, CellTiter-Glo luminescence, 96 h; for Z-AUC: stronger effect = lower value
Source text: Women's Malignancies Branch, Center for Cancer Research (CCR),
National Cancer Institute (NCI), National Institutes of Health (NIH), Bethesda, MD
Poly (ADP-ribose) polymerase inhibitors (PARPis) have changed the treatment paradigm in breast cancer gene (BRCA) - mutant high-grade serous ovarian carcinoma (HGSC). However, most patients eventually develop resistance to PARPis, highlighting an unmet need for improved therapeutic strategies. Using high-throughput drug screens, we identified ataxia telangiectasia and rad3-related protein/checkpoint kinase 1 (CHK1) pathway inhibitors as cytotoxic and further validated the activity of the CHK1 inhibitor (CHK1i) prexasertib in PARPi-sensitive and -resistant BRCA-mutant HGSC cells and xenograft mouse models. CHK1i monotherapy induced DNA damage, apoptosis, and tumor size reduction. We then conducted a phase 2 study (NCT02203513) of prexasertib in patients with BRCA-mutant HGSC. The treatment was well tolerated but yielded an objective response rate of 6% (1 of 17; one partial response) in patients with previous PARPi treatment. […] BRCA reversion mutation in previously PARPi-treated BRCA-mutant patients was not associated with resistance to CHK1i.
Among others, 1082 oncology drugs, both approved and investigational, were prioritized based on their status in clinical trial development. […] Drugs with average Z-AUC values less than -1.0 in all three cell lines were classified as "hits" resulting in 151 oncology drug hits. The screen also confirmed cross-resistance between olaparib and other PARPis (rucaparib, niraparib, and talazoparib) in PARPi-resistant PEO1/OlaR and PEO4.
[1] G. L. Lin, K. M. Wilson, M. Ceribelli, B. Z. Stanton, P. J. Woo, S. Kreimer, E. Y. Qin, X. Zhang, J. Lennon, S. Nagaraja, P. J. Morris, M. Quezada, S. M. Gillespie, D. Y. Duveau, A. M. Michalowski, P. Shinn, R. Guha, M. Ferrer, C. Klumpp-Thomas, S. Michael, C. McKnight, P. Minhas, Z. Itkin, E. H. Raabe, L. Chen, R. Ghanem, A. C. Geraghty, L. Ni, K. I. Andreasson, N. A. Vitanza, K. E.Warren, C. J. Thomas, M. Monje, Therapeutic strategies for diffuse midline glioma from high-throughput combination drug screening. Sci. Transl. Med. 11, (2019).
[2] T. M. Yamamoto, A. McMellen, Z. L. Watson, J. Aguilera, R. Ferguson, E. Nurmemmedov, T. Thakar, G. L. Moldovan, H. Kim, D. M. Cittelly, A. M. Joglar, E. P. Brennecke, H. Wilson, K. Behbakht, M. J. Sikora, B. G. Bitler, Activation of Wnt signaling promotes olaparib resistant ovarian cancer. Mol. Carcinog. 58, 1770 - 1782 (2019).
PROTOCOL TABLE (as described by Inglese J, Shamu CE and Guy RK. 2007)
SEQUENCE No. (e.g., 1, 2, 3, etc.); […] (e.g., Cells, Incubation, Reagent, etc.); VALUE; DESCRIPTION.
1; Compounds; 20nL; 1536-well white tissue culture-treated plates.
2; Cells; 5 uL; PEO1, PEO4, and PEO1/OlaR cells at 600 cells per well.
3; Incubation; 96 hr; 37C, 95% humidity, 5% CO2.
4; Reagent; 3 uL; CellTiter-Glo (Promega).
5; Incubation; 15 min; room temperature.
6; Detection; Luminescence, PHERAstar (BMG Labtech) plate reader.
NOTES (numbers refer to Sequence numbers above)
1. MIPE 5.0 compounds were acoustically dispensed by Echo Acoustic Liquid Handler (Beckman Coulter Life Sciences). Each compound was plated at an 11-point concentration range with 1:3 dilution. Bortezomib, a proteasome inhibitor (final concentration, 20 uM), was used as a positive.
2. PEO1, PEO4, and PEO1/OlaR were trypsinized and dispensed in 5 uLof growth medium using a Multidrop Combi dispenser at a density of 600 cells per well to allow compounds to be present during the exponential growth phase.
3. Plates were incubated for 96 hours at standard incubator conditions and covered by a stainless steel gasketed lid to prevent evaporation.
4. Three microliters of CellTiter-Glo (Promega) were added to each well.
5. Plates were incubated at room temperature for 15 min with a stainless-steel lid in place.
6. Luminescence readings were taken using PHERAstar (BMG Labtech). […]

[1] = measured here: PEO1 parental Z-AUC
Potency is read from the fitted curve at half-maximal effect.

In the case of `COc1cc(N2CCC(N3CCN(C)CC3)CC2)ccc1Nc1ncc(Cl)c(Nc2ccccc2P(C)(C)=O)n1`, the Potency is reported as 0.549 µM (active), the Z-AUC [1] is reported as -1.53 and the Z-AUC (measured here: PEO4 Z-AUC) is reported as -1.55.
With `Cc1sc2c(c1C)C(c1ccc(Cl)cc1)=N[C@@H](CC(=O)Nc1ccc(OCCOCCOCCOCCNc3cccc4c3C(=O)N(C3CCC(=O)NC3=O)C4=O)cc1)c1nnc(C)n1-2` (some centres not stated) the Z-AUC was -1.58 (inactive), the Z-AUC [1] was -2.13 and the Z-AUC (measured here: PEO4 Z-AUC) was -1.49.
In the case of `NC(=O)c1ccccc1Nc1ccnc(Nc2cccc(O)c2)n1`, the Z-AUC is reported as -1.9 (inactive), the Z-AUC [1] is reported as -1.44 and the Z-AUC (measured here: PEO4 Z-AUC) is reported as -1.66.
With `CCCCOC(=O)NS(=O)(=O)c1sc(CC(C)C)cc1-c1ccc(Cn2ccnc2)cc1` the Z-AUC was 0.282 (inactive), the Z-AUC [1] was 0.365 and the Z-AUC (measured here: PEO4 Z-AUC) was 0.449.
With `Cn1cc(-c2ccc3c(c2)CCN3C(=O)Cc2cccc(C(F)(F)F)c2)c2c(N)ncnc21` the Z-AUC was -1.17 (inactive), the Z-AUC [1] was -0.267 and the Z-AUC (measured here: PEO4 Z-AUC) was -1.2.
For `CCOC(=O)[C@@]1(CCCCCCOc2ccc(Cl)cc2)CO1`, the Z-AUC was 1.19 (inactive), the Z-AUC [1] was 1.19 and the Z-AUC (measured here: PEO4 Z-AUC) was 1.21.
In the case of `Fc1ccc(-c2nc(-c3ccccc3F)[nH]c2-c2ccncc2)cc1`, the Z-AUC is reported as 0.595 (inactive), the Z-AUC [1] is reported as -0.0932 and the Z-AUC (measured here: PEO4 Z-AUC) is reported as 0.278.
With `C1=C/COCc2cc(ccc2OCCN2CCCC2)Nc2nccc(n2)-c2cccc(c2)COC/1` the Z-AUC was -1.05 (inactive), the Z-AUC [1] was -1.19 and the Z-AUC (measured here: PEO4 Z-AUC) was -0.941.
For `CN1CCN(C2CCN(C(=O)Nc3cc(Oc4ccc(NC(=O)C5(C(=O)Nc6ccc(F)cc6)CC5)c(F)c4)ccn3)CC2)CC1`, the Z-AUC was 0.53 (inactive), the Z-AUC [1] was 0.13 and the Z-AUC (measured here: PEO4 Z-AUC) was -0.114.
With `CCCc1cc(C)[nH]c(=O)c1CNC(=O)c1cc(-c2ccnc(N3CCN(C)CC3)c2)cc2c1cnn2C(C)C` the Z-AUC was -1.33 (inactive), the Z-AUC [1] was -1.11 and the Z-AUC (measured here: PEO4 Z-AUC) was -1.01.
With `Cc1cc(F)c(C(=O)Nc2cccc(-c3nncn3C(C)C)n2)cc1-n1cnc(C2CC2)c1` the Z-AUC was -0.535 (inactive), the Z-AUC [1] was -0.555 and the Z-AUC (measured here: PEO4 Z-AUC) was -0.37.
With `COc1cc(N2CCC(N)CC2)ccc1Nc1ncc(Cl)c(-c2c[nH]c3ccccc23)n1` the Z-AUC was -1.17 (inactive), the Z-AUC [1] was -1.5 and the Z-AUC (measured here: PEO4 Z-AUC) was -2.07.
With `Cn1cc(-c2ccc(F)c(C(F)(F)F)c2)nc1C1CCN(c2ncnc3[nH]ncc23)CC1` the Z-AUC was -0.225 (inactive), the Z-AUC [1] was -0.264 and the Z-AUC (measured here: PEO4 Z-AUC) was -0.487.
For `COC(=O)N1CC2(CC2)C[C@H](C(=O)NO)[C@H]1C(=O)N1CCN(c2ccccc2)CC1`, the Z-AUC was -0.244 (inactive), the Z-AUC [1] was -0.0786 and the Z-AUC (measured here: PEO4 Z-AUC) was 0.341.
